Experiment [1] can be described thus: qHTS assay to test for compound auto fluorescence at 535 nm (green) in HEK293 cells (AID 720680). Note: potency is the fitted concentration of half-maximal effect.
Experiment [2] can be described thus: qHTS assay to test for compound auto fluorescence at 460 nm (blue) in HEK293 cell free culture (AID 720681). The procedure, abridged:
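Compounds were added to cell-free DMEM with 10% FBS and fluorescence read directly. The blue channel used 405 nm excitation and 460 nm emission, with triamterene as the reference fluorophore.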
A general note: Quantitative high-throughput screening tests each substance at several concentrations.

A short description of experiment [3]: qHTS assay to test for compound auto fluorescence at 535 nm (green) in HEK293 cell free culture (AID 720682). Note: potency is the fitted concentration of half-maximal effect. In a few lines: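 DMEM + 10% FBS, cell-free; cpd or DMSO pinned in; Ex485/Em535 read; output as fluorescein-equivalent signal.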
A short description of experiment [4]: qHTS assay to test for compound auto fluorescence at 590 nm (red) in HEK293 cell free culture (AID 720683). Note: potency is the fitted concentration of half-maximal effect. The procedure, abridged:
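Cell-free wells of DMEM with 10% FBS received compound, and intrinsic fluorescence was read at excitation/emission 540/590 nm. Values expressed as equivalence to Rose Bengal sodium.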

Experiment [5] can be described thus: qHTS assay to test for compound auto fluorescence at 590 nm (red) in HepG2 cell free culture (AID 720684). Note: potency is the fitted concentration of half-maximal effect. The procedure, abridged: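 Auto fluorescence equivalency versus Rose Bengal sodium, red channel Ex/Em 540/590 nm; compounds in cell-free MEM/10% FBS; DMSO vehicle control.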
The nature of experiment [6]: qHTS assay to test for compound auto fluorescence at 460 nm (blue) in HepG2 cell free culture (AID 720685). In a few lines:
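Cell-free plates of MEM plus 10% FBS received 23 nL compound or DMSO vehicle; blue-channel (405/460 nm) intensity scored against triamterene as reference fluorophore.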

Experiment [7] is described as follows: qHTS assay to test for compound auto fluorescence at 460 nm (blue) in HepG2 cells (AID 720687). The procedure, abridged: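 HepG2 cells in MEM with 10% FBS, attached overnight at 37 C, were exposed to compound or DMSO for 1 hr at 37 C, 5% CO2. Blue fluorescence was read at 405/460 nm, with triamterene as reference fluorophore.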
For experiment [8], the target named is Glucocorticoid receptor (Homo sapiens) (UniProt P04150). Briefly: qHTS assay to identify small molecule agonists of the glucocorticoid receptor (GR) signaling pathway (AID 720691; active = well fitted activation curve with a large enough effect in the signal ratio in the repeat runs, not every such curve was filed as active; the % refers to the signal ratio; note: potency is the fitted concentration of half-maximal effect). The procedure, abridged:
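Measures GR pathway activation through a GRE-beta-lactamase reporter stably integrated in HeLa cells, with 18 h compound treatment at 37 C and fluorescence detection using a FRET substrate.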

For experiment [9] the target is unchanged. The experiment can be described thus: qHTS assay to identify small molecule antagonists of the glucocorticoid receptor (GR) signaling pathway (AID 720692; active = well fitted inhibition curve with a large enough effect in the signal ratio in the repeat runs, not every such curve was filed as active; the % refers to the signal ratio; note: potency is the fitted concentration of half-maximal effect). The procedure, abridged:
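Tox21 10K library screened in concentration-response for blockade of dexamethasone (5 nM final)-induced GRE-bla reporter activity in HeLa cells; 18 h treatment, fluorescence read.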

SMILES strings stand for the structures. “And” between values parts separate entries of the source, which are not always exact repeats. Equal values may be shown once. Results filed as inconclusive are left out. The source made the active and inactive calls. Unless noted, calls come from the whole dose curve; as a rule, active = well fitted curve in the direction sought with a large enough effect in the repeat runs; inconclusive = weak or mixed curves; inactive = flat fitted curve, though single readings scatter.
Tags give direction and shape of the fitted curve or compound fluorescence and quenching.

Chain of Glucocorticoid receptor (Homo sapiens) (P04150 whole entry, looked up): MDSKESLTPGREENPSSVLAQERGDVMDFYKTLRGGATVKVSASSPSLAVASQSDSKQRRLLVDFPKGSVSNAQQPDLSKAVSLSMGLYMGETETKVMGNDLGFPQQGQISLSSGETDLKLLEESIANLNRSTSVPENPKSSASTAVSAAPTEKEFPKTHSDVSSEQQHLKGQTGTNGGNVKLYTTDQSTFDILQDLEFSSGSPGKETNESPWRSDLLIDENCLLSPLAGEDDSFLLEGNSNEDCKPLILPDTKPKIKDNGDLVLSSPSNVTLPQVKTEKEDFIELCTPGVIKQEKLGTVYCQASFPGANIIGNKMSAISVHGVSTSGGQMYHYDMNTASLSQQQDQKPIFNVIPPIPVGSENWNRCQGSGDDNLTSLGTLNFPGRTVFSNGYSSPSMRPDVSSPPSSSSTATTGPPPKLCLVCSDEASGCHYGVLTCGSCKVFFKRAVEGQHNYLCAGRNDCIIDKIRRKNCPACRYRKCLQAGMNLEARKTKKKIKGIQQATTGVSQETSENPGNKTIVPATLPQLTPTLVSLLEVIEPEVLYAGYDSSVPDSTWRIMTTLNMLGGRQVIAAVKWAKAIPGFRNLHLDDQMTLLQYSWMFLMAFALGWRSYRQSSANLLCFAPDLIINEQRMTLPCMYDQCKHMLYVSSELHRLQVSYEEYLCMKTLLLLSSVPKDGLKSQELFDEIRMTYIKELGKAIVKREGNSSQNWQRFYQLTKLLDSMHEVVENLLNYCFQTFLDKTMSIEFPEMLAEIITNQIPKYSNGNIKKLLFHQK

As to `[Na+]`, the Potency entry in [1], in [2], in experiment [3], in experiment [4], in experiment [5] and in [6] was “inactive” throughout. For the same molecule, the Potency result in [7], in experiment [8] and in experiment [9] was “inactive” throughout.
Turning to `O=C1OC2(c3ccccc31)c1cc(I)c(O)c(I)c1Oc1c2cc(I)c(O)c1I`, the Potency in [1] is 10 µM [fluorescent] (active) and 14.1 µM [fluorescent] (active) and 17.8 µM [fluorescent] (active); in experiment [3], 12.6 µM [fluorescent] (active) and 8.91 µM [fluorescent] (active) and 15.8 µM [fluorescent] (active); in [4] it was 11.2 µM [fluorescent] (active) and 17.8 µM [fluorescent] (active); in experiment [5] it was 11.2 µM [fluorescent] (active) and 17.8 µM [fluorescent] (active) and 15.8 µM [fluorescent] (active). Further, the Potency entry in experiment [2], in [6] and in [7] was “inactive” in each case.
Consider `CCCCCCCCCCCCCO`, for which the Potency entry in experiment [1], in experiment [2], in experiment [3], in experiment [4], in experiment [5] and in [6] was “inactive” each time. Moreover, the Potency entry in experiment [7], in experiment [8] and in experiment [9] was “inactive” in each case.
Consider `CC/C=C\C/C=C\C/C=C\CCCCCCCC(=O)O`, for which the Potency result in experiment [1], in experiment [2], in experiment [3], in experiment [4], in experiment [5] and in [6] was “inactive” each time. Besides, in experiment [7], the Potency result was “inactive”.
On to `Brc1nc2ccccc2s1`, for which the Potency entry in experiment [1], in experiment [2], in experiment [3], in experiment [4], in [5] and in experiment [6] was “inactive” each time. Besides, the Potency result in experiment [7], in experiment [8] and in [9] was “inactive” throughout.
As for `CC(C)[N+](C)(CCOC(=O)C1c2ccccc2Oc2ccccc21)C(C)C`, the Potency entry in experiment [1], in experiment [2], in experiment [3], in [4], in experiment [5] and in [6] was “inactive” in each case. For the same molecule, the Potency result in experiment [7], in [8] and in [9] was “inactive” in each case.
Consider `COc1ccc(-c2coc3cc(O)cc(O)c3c2=O)cc1`, for which the Potency entry in [1], in [2], in [3], in [4], in [5] and in [6] was “inactive” each time. For the same molecule, the Potency result in experiment [7] and in experiment [8] was “inactive” each time.
Take `COCCOCCOCCO`: the Potency entry in experiment [1], in [2], in experiment [3], in experiment [4], in [5] and in experiment [6] was “inactive” throughout. Also, the Potency entry in experiment [7], in experiment [8] and in experiment [9] was “inactive” each time.
For the molecule `CC(C)(C)c1cccc(C(C)(C)C)c1O`, the Potency entry in experiment [1], in [2], in experiment [3], in experiment [4], in experiment [5] and in experiment [6] was “inactive” throughout. In addition, the Potency entry in [7], in [8] and in experiment [9] was “inactive” each time.
Take `CCCCCCC(C)O` (centres undefined): the Potency entry in [1], in experiment [2], in [3], in experiment [4], in [5] and in experiment [6] was “inactive” throughout. Also, the Potency entry in experiment [7], in experiment [8] and in experiment [9] was “inactive” each time.
As to `COC(=O)C(C)Oc1ccc(Oc2ncc(C(F)(F)F)cc2Cl)cc1` (centres undefined), the Potency entry in experiment [1], in experiment [2], in experiment [3], in experiment [4], in experiment [5] and in experiment [6] was “inactive” in each case. Moreover, the Potency result in [7] was “inactive”.
`CC1(C)O[C@@H]2C[C@H]3[C@@H]4C[C@H](F)C5=CC(=O)C=C[C@]5(C)[C@@]4(F)[C@@H](O)C[C@]3(C)[C@]2(C(=O)CO)O1`: the Potency result in experiment [1], in [2], in experiment [3], in [4], in [5] and in experiment [6] was “inactive” in each case. The Potency result in experiment [7] was “inactive”. Moreover, the Potency in experiment [8] is 3.8 nM (active) and 1.2 nM (active).
For the molecule `C[C@]12CC[C@@H]3c4ccc(O)cc4CC[C@H]3[C@@H]1CC[C@H]2O`, the Potency entry in [1], in experiment [2], in experiment [3], in [4], in experiment [5] and in [6] was “inactive” each time. Moreover, the Potency entry in experiment [7] and in experiment [8] was “inactive” each time. Besides, in experiment [9], the Potency was 6.27 µM (active).

Source of the values: PubChem BioAssay (Tox21).
